Screening data as filed in PubChem BioAssay.
Rows were chosen to be rich in hits. Some 2.1% of all compounds tested hit in one or more screens of this group.
Rce1 inh: yeast Rce1p protease inhibitors, primary screen, biochemical, fluorescence, cell-free homogeneous; CAAX prenyl protease 2 (Saccharomyces cerevisiae (strain ATCC 204508 / S288c)), Q03530; yeast membranes, quenched prenylated peptide cleavage fluorescence; calls only; 290,000 compounds, 0.27% hits; AID 2563, 2010;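 active = fall in fluorescence gain of 50% or more versus controls, with final raw signal at or below 3038400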
ADAM17 inh: ADAM17 inhibitors, primary screen, biochemical, QFRET | AID 720648, 2013 | 370,000 compounds, 0.83% hits | recombinant ADAM17, EDANS/DABCYL FRET peptide cleavage | inhibition, % at 6.95 µM | Disintegrin and metalloproteinase domain-containing protein 17 (Homo sapiens), P78536;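 active = inhibition above the mean of compounds lying between control limits plus 3 SD, set per campaign, cut at about 8.5% in these data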
ADAM10 inh: human ADAM10 inhibitors, primary screen, biochemical, QFRET, HTS; AID 720582, 2013; recombinant ADAM10, EDANS/DABCYL FRET peptide cleavage, 3 h; Disintegrin and metalloproteinase domain-containing protein 10 (Homo sapiens), O14672; 370,000 compounds, 0.62% hits; inhibition, % at 7 µM;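 active = inhibition above a per-campaign cutoff equal to the mean of compounds falling between control-based bounds plus 3 SD, cut at about 20% in these data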
Target sequence (O14672 214-748 limits assumed): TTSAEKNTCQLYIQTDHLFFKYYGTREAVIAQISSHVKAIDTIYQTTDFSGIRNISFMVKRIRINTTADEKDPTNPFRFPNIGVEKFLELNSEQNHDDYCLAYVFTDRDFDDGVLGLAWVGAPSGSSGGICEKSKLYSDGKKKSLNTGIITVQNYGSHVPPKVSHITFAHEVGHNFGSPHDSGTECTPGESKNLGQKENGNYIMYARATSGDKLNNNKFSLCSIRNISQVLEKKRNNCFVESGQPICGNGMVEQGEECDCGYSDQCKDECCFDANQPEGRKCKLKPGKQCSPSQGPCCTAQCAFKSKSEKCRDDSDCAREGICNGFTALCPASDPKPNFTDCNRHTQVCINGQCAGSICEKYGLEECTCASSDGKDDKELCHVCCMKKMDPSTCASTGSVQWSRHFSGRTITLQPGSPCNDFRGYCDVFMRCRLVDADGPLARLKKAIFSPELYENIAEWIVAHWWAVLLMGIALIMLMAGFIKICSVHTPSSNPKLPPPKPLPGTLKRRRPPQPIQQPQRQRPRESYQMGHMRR
PLCb3 inh: human PLC-beta3 inhibitors, primary screen, biochemical, fluorescence; AID 720704, 2013; inhibition, % at 12.2 µM; Purified PLC-beta3, fluorogenic substrate; 370,000 compounds, 0.18% hits; in the data active = inhibition above about 11%
PLC-gamma1 inh: PLC-gamma1 enzyme inhibitors, primary screen, biochemical, fluorescence, purified enzyme | AID 720700, 2013 | fluorogenic substrate | inhibition, % at 12.2 µM | 370,000 compounds, 0.84% hits; in the data active = inhibition above about 9.5%
ADAM10 confirm: human ADAM10 inhibitors, confirmation, biochemical, QFRET, triplicate; ADAM10 QFRET peptide cleavage, EDANS fluorescence; 2,100 compounds, 1% hits; inhibition, % at 6.95 µM; shares compounds with ADAM10 inh;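 active = inhibition above about 20% chosen separately for each screening run, limit read from the data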
ADAM17 counter: ADAM17 inhibitors, counter-screen for ADAM10 exosite inhibitor project, biochemical, QFRET, high throughput. AID 743214, 2013. ADAM17 QFRET peptide cleavage, EDANS fluorescence. 2,100 compounds, 0.5% hits. inhibition, % at 6.95 µM. shares compounds with ADAM10 inh;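 active = mean triplicate inhibition above the solvent-only control wells' mean plus 3 SD, cut at about 12% in these data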
ADAM10 counter: ADAM10 inhibitors, counter-screen for ADAM17 exosite inhibitor project, biochemical, FRET, human ADAM10 | shares compounds with ADAM17 inh | recombinant ADAM10, EDANS/DABCYL FRET peptide cleavage, 3 h | inhibition, % at 6.95 µM | 2,900 compounds, 47% hits | AID 743256, 2014;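 active = mean inhibition over the triplicate runs exceeds the activity threshold set in the earlier primary screen, cut at about 20% in these data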
ADAM17 confirm: ADAM17 inhibitors, hit retest, confirmation, biochemical, QFRET peptide cleavage; shares compounds with ADAM17 inh; recombinant ADAM17, EDANS/DABCYL QFRET peptide cleavage; inhibition, % at 6.95 µM; 2,900 compounds, 65% hits;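 active = mean inhibition across replicates above the hit cutoff set in the primary screen, cut at about 8.5% in these data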
Large screens that a line does not name were inactive (follow-up assays come after a bar, where shown).

COc1cc(/C=C2/SC(=S)N(Cc3ccccc3)C2=O)ccc1O	ADAM17 inh 12, ADAM10 inh 23 | ADAM10 confirm inactive | ADAM17 counter inactive | ADAM10 counter 38 | ADAM17 confirm 22
C=C(C)COc1ccc(-c2nc(N)ncc2-c2ccc(OC)cc2)c(O)c1	ADAM17 inh 16, ADAM10 inh 27 | ADAM10 confirm inactive | ADAM17 counter inactive | ADAM10 counter inactive | ADAM17 confirm 17
O=C1/C(=C\c2ccc(O)c(O)c2)SC(=S)N1Cc1ccccc1	ADAM17 inh 8.9, ADAM10 inh 23 | ADAM10 confirm inactive | ADAM17 counter inactive | ADAM10 counter 36 | ADAM17 confirm 21
COc1ccc2c(c1)C(c1ccc(Cl)cc1)NC(=O)C2 (configuration not stated)	none
COc1ccc(C(C)=O)cc1CC1(C)C(=O)Nc2ccc(-c3cccc(C(F)(F)F)c3)cc21 (configuration not stated)	ADAM17 inh 9.8, ADAM10 inh 27.0 (no result: Rce1 inh) | ADAM10 confirm inactive | ADAM17 counter inactive | ADAM10 counter 24.1 | ADAM17 confirm 14.2
O=[N+]([O-])c1cccnc1N1CCC(c2cc(-c3ccc(Cl)cc3)n[nH]2)CC1	ADAM17 inh 13, ADAM10 inh 30 | ADAM10 confirm inactive | ADAM17 counter inactive | ADAM10 counter 40 | ADAM17 confirm 19
CN(C)c1cccc(C(=O)NCCCSc2ccccc2)c1	none
CCCn1c(SCC(=O)N2CCN(C(C)=O)CC2)nc2sc3c(c2c1=O)CCC3	none
CCOP(=O)(OCC)C(Nc1ccc(F)cc1)c1ccccc1 (configuration not stated)	none
COc1ccc(-c2csc(C(C)(NC(C)=O)c3ccccc3)n2)cn1 (configuration not stated)	none (no result: Rce1 inh)
COc1cc(NC(=O)CN2C(=O)C(c3ccccc3)=NC23CCCCCC3)cc(OC)c1	ADAM17 inh 8.7, ADAM10 inh 29.5 | ADAM10 confirm inactive | ADAM17 counter inactive | ADAM10 counter inactive | ADAM17 confirm inactive
COC(=O)[C@]12C[C@H](CC(=O)N3CCN(C(=O)C4CC4)CC3)C(=O)N(Cc3ccccc3)C1=C[C@H](COCc1ccccc1)O[C@@H]2C	none (no result: Rce1 inh)
COc1cccc(-c2cnc(C(O)c3cccc(OC)c3)[nH]2)c1 (configuration not stated)	none (no result: Rce1 inh)
CCCCCOC(=O)C1=C(C)N(C)C(=O)NC1c1cc(Br)c(O)c(OC)c1 (configuration not stated)	ADAM17 inh 11, ADAM10 inh 20 | ADAM10 confirm inactive | ADAM17 counter inactive | ADAM10 counter inactive | ADAM17 confirm inactive
CC(C)c1c(C(=O)N/N=C/c2cccc3ccccc23)nnn1-c1nonc1N	Rce1 inh active, ADAM17 inh 10, ADAM10 inh 20 | ADAM10 confirm inactive | ADAM17 counter inactive | ADAM10 counter 27 | ADAM17 confirm 20
OC(c1ccccc1)(c1nc(-c2ccccc2)cs1)C(F)(F)F (configuration not stated)	ADAM17 inh 8.8, ADAM10 inh 23 (no result: Rce1 inh) | ADAM10 confirm inactive | ADAM17 counter inactive | ADAM10 counter 33 | ADAM17 confirm 17
O=C(CCNC(=O)c1ccc([N+](=O)[O-])cc1)Nc1ccc(F)cc1F	none
COc1ccc(C2=NOC(C(=O)N(C)Cc3ccccc3)C2)cc1 (configuration not stated)	none (no result: Rce1 inh)
CSc1cccc(NC(=O)CCCOc2ccc(Cl)cc2C)c1	ADAM17 inh 19.0, ADAM10 inh 31.1 | ADAM10 confirm inactive | ADAM17 counter inactive | ADAM10 counter 38.0 | ADAM17 confirm 18.6
COc1cc(/C=N/NC(=O)Cc2ccccc2)cc([N+](=O)[O-])c1O	none
O=C(CSc1nc2ccccc2s1)NNC(=S)Nc1ccc(Br)cc1	ADAM17 inh 12.7, ADAM10 inh 21.1 | ADAM10 confirm inactive | ADAM17 counter inactive | ADAM10 counter inactive | ADAM17 confirm inactive
CCn1c(-c2csc3c2CCCC3)n[nH]c1=S	none
CCN(CC)S(=O)(=O)c1cccc(C(=O)Oc2cccc(NC(=O)c3cccs3)c2)c1	ADAM17 inh 9.3, ADAM10 inh 27 | ADAM10 confirm inactive | ADAM17 counter inactive | ADAM10 counter 22 | ADAM17 confirm 13
COc1ccc(S(=O)(=O)N2CCC(c3cc(-c4cccc5ccccc45)n[nH]3)CC2)cc1	ADAM17 inh 10.9, ADAM10 inh 24.9 | ADAM10 confirm inactive | ADAM17 counter inactive | ADAM10 counter inactive | ADAM17 confirm 9.1
O=C(CC(O)(CC(=O)OCc1ccccc1)C(=O)OCc1ccccc1)OCc1ccccc1	none (no result: Rce1 inh)
Cc1ccc(-n2c(SCC(=O)Nc3cccc(S(N)(=O)=O)c3)nc3ccccc32)cc1	ADAM17 inh 12, ADAM10 inh 20 | ADAM10 confirm inactive | ADAM17 counter inactive | ADAM10 counter 26 | ADAM17 confirm 14
O=S1(=O)N[C@H](Cc2ccccc2)COc2cc(N3CCCC3)ccc21	none (no result: Rce1 inh)
O=S(=O)(NCC(Nc1ccc(Cl)cc1)c1ccccc1)c1ccccc1 (configuration not stated)	ADAM17 inh 26, ADAM10 inh 53 | ADAM10 confirm inactive | ADAM17 counter inactive | ADAM10 counter 46 | ADAM17 confirm 22
C/C(CC(=O)NCc1ccco1)=N\NC(=O)c1ccc(Cl)cc1Cl	none
COc1cccc(NC(=O)CN(C)C(=O)CCCc2nc3ccccc3s2)c1	none
CSc1cccc(NC(=O)/C=C/c2ccc(Cl)cc2)c1	ADAM17 inh 13.6, ADAM10 inh 22.2 | ADAM10 confirm inactive | ADAM17 counter inactive | ADAM10 counter 44.9 | ADAM17 confirm 15.8
CCc1noc(C)c1C(=O)N1CCN(S(=O)(=O)c2c(C)c(C)cc(C)c2C)CC1	none
